The values below come from PubChem BioAssay (NCATS).

Records with an inconclusive call do not appear. The source made the active and inactive calls. Calls follow the shape of the dose curve; as a rule, active = well fitted curve in the direction sought with a large enough effect; inconclusive = small, poorly fitted or top-dose-only effect, or another doubt; inactive = no such curve, though single readings can be large; an effect the other way counts as inactive or inconclusive.

One assay has as its system UISO. Briefly: qHTS assay to identify novel small-molecules to repurpose for Merkel cell carcinoma treatment (AID 1296009). Also: nearly all actives have a fitted effect of over 60% in size. To be noted: MCC and control cell lines, CellTiter-Glo viability, 72 h; series mostly up to 46 µM. In outline: (§1)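 After compound transfer in DMSO, plates were kept 72 hr at 37 degree celsius. Luminescent ATP signal from CellTiter-Glo served as viability measure, normalized against DMSO and no-cell controls.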

Another assay concerns WaGa. Described as above. To be noted: MCC and control cell lines, CellTiter-Glo viability, 72 h; series mostly up to 46 µM. In outline: as §1
The subject of a further assay is C33A. Briefly: Primary qHTS to identify gynecologic anti-cancer compounds using libraries of approved drugs and bioactive compounds (AID 1345084). Also: nearly all actives have a fitted effect of over 55% in size. Conditions: Gynecologic cancer cell panel viability, ATPlite luminescence, 48 h; series mostly up to 57.5 µM. In outline:
(§2)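 Five-point cytotoxicity, 48 h drug exposure at 37 C, 5% CO2, on cells seeded 16 h beforehand. ATP content read by ATPlite luminescence.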
A general note: qHTS replaces the single test concentration by a dilution series.

The subject of the next assay is CASKI. The description is as above. Conditions: Gynecologic cancer cell panel viability, ATPlite luminescence, 48 h; series mostly up to 57.5 µM. In outline: as §2
(In general: In ATP-based viability assays light output follows the ATP content of the culture.)

The subject of the next assay is Es-2. The description is as above. Conditions: Gynecologic cancer cell panel viability, ATPlite luminescence, 48 h; series mostly up to 57.5 µM. In outline:
as §2

For the next assay, the system named is HeLa. The assay is described as above. To be noted: Gynecologic cancer cell panel viability, ATPlite luminescence, 48 h; series mostly up to 57.5 µM. In outline: as §2
For another assay, the system named is Hek293T. Described as above. Conditions: Gynecologic cancer cell panel viability, ATPlite luminescence, 48 h, control line for the selectivity index; series mostly up to 57.5 µM. In outline:
as §2

The test system of a further assay is JEG-3. The assay is described as above. To be noted: Gynecologic cancer cell panel viability, ATPlite luminescence, 48 h; series mostly up to 57.5 µM. In outline:
as §2

In the next assay the test system is OV90. Described as above. Conditions: Gynecologic cancer cell panel viability, ATPlite luminescence, 48 h; series mostly up to 57.5 µM. In outline:
as §2

Another assay relates to CAOV3. The assay is described as above. To be noted: Gynecologic cancer cell panel viability, ATPlite luminescence, 48 h; series mostly up to 57.5 µM. In outline: as §2
Potency is read from the fitted curve at half-maximal effect.

As for `C=CCc1ccccc1OCC(O)CNC(C)C` (centres undefined), the Potency result with UISO, in the assay with WaGa, in the assay on C33A, in the assay with CASKI, with Es-2 and in the assay on HeLa was “inactive” throughout. Further, the Potency result in the assay with Hek293T, with JEG-3 and in the assay on OV90 was “inactive” throughout.
Regarding `CCc1cccc(N(C)C(N)=Nc2cccc3ccccc23)c1`, the Potency result with UISO, in the assay on C33A, in the assay with CAOV3, in the assay on CASKI, with Es-2 and in the assay on Hek293T was “inactive” throughout. Further, the Potency entry with JEG-3 is “inactive”.
`OCCN1CCN(CCCN2c3ccccc3C=Cc3ccccc32)CC1`: the Potency result with UISO, in the assay on C33A, in the assay with CAOV3, in the assay with CASKI, in the assay with Es-2 and in the assay on HeLa was “inactive” throughout. Also, the Potency result in the assay with Hek293T and in the assay on JEG-3 was “inactive” in each case.
In the case of `O=C(CCNNC(=O)c1ccncc1)NCc1ccccc1`, the Potency result in the assay on UISO, with C33A, in the assay with CAOV3, in the assay with CASKI, in the assay on Es-2 and with HeLa was “inactive” throughout. Moreover, the Potency result in the assay on Hek293T, with JEG-3 and in the assay with OV90 was “inactive” each time.
Take `CCOC(=O)C1=C(C)NC(C)=C(C(=O)OC)C1c1cccc([N+](=O)[O-])c1` (centres undefined): the Potency result in the assay on UISO, in the assay with WaGa, in the assay with C33A, with CASKI, in the assay with Es-2 and in the assay with HeLa was “inactive” in each case. For the same compound, the Potency entry with Hek293T, in the assay with JEG-3 and in the assay with OV90 was “inactive” in each case.
For `O=C1CC2(CCCC2)CC(=O)N1CCCCN1CCN(c2ncccn2)CC1`, the Potency entry in the assay on UISO, in the assay on WaGa, in the assay on C33A, in the assay on CASKI, in the assay on Es-2 and in the assay on HeLa was “inactive” in each case. Further, the Potency entry in the assay with Hek293T, with JEG-3 and in the assay on OV90 was “inactive” each time.
Turning to `CN(C)C/C=C(/c1ccc(Br)cc1)c1cccnc1`, the Potency entry with UISO, in the assay on WaGa, in the assay on C33A, in the assay on CAOV3, in the assay on CASKI and in the assay on HeLa was “inactive” throughout. Moreover, the Potency entry in the assay on Hek293T, with JEG-3 and with OV90 was “inactive” in each case.
For the compound `CN(C)C(=O)Oc1cccc([N+](C)(C)C)c1`, the Potency entry in the assay on UISO, with WaGa, in the assay on C33A, in the assay on CASKI, in the assay on Es-2 and in the assay on HeLa was “inactive” in each case. Also, the Potency result in the assay with Hek293T, in the assay with JEG-3 and in the assay with OV90 was “inactive” throughout.
Turning to `CC(C)[N+](C)(CCOC(=O)C1c2ccccc2Oc2ccccc21)C(C)C`, the Potency result in the assay on UISO, with C33A, with CAOV3, in the assay on CASKI, in the assay on Es-2 and in the assay on HeLa was “inactive” each time. Also, the Potency result in the assay on Hek293T, in the assay with JEG-3 and in the assay with OV90 was “inactive” each time.
With `CCCCNC(=O)NS(=O)(=O)c1ccc(C)cc1`, the Potency entry with UISO, in the assay with WaGa, with C33A, in the assay on CASKI, with Es-2 and in the assay on Hek293T was “inactive” in each case. Moreover, the Potency entry in the assay with JEG-3 and in the assay with OV90 was “inactive” in each case.
Consider `O=C(O)CN(CCN(CC(=O)O)CC(=O)O)CCN(CC(=O)O)CC(=O)O`, for which the Potency entry with UISO, in the assay with WaGa, with C33A, in the assay on CAOV3, with CASKI and in the assay on Es-2 was “inactive” in each case. Also, the Potency result in the assay on Hek293T, in the assay with JEG-3 and with OV90 was “inactive” each time.
In the case of `C[n+]1cc2c3c(ccc2c2ccc4cc5c(cc4c21)OCO5)OCO3`, the Potency with UISO was 1.3 µM (active); with WaGa, 1.03 µM (active); with C33A it was 2 µM (active); in the assay on Es-2, 8.91 µM (active); with HeLa it was 8.91 µM (active); with Hek293T, 8.91 µM (active). Besides, in the assay on OV90, the Potency was 11.2 µM (active).
For the compound `Brc1c(NC2=NCCN2)ccc2nccnc12`, the Potency result with UISO, in the assay with WaGa, in the assay on C33A, in the assay on CAOV3, in the assay on CASKI and in the assay on Es-2 was “inactive” in each case. Moreover, the Potency entry in the assay with Hek293T, in the assay with JEG-3 and in the assay with OV90 was “inactive” throughout.
In the case of `CC(=O)[C@]1(O)Cc2c(O)c3c(c(O)c2[C@@H](O[C@H]2C[C@H](N)[C@H](O)[C@H](C)O2)C1)C(=O)c1ccccc1C3=O`, the Potency in the assay with UISO is 0.422 µM (active); in the assay with WaGa, 0.106 µM (active); with C33A it was 0.501 µM (active); with CASKI, 1 µM (active); with Es-2 it was 1 µM (active); in the assay on HeLa, 7.08 µM (active). In addition, the Potency was 0.708 µM (active) in the assay with Hek293T and 3.16 µM (active) in the assay on OV90.
With `NC(=O)c1cn(Cc2c(F)cccc2F)nn1`, the Potency result in the assay with UISO, in the assay on WaGa, with C33A, with CAOV3, with CASKI and in the assay on Es-2 was “inactive” each time. In addition, the Potency result in the assay with Hek293T, with JEG-3 and in the assay on OV90 was “inactive” each time.
For `C[N+](C)(C)CCOC(N)=O`, the Potency entry with UISO, with WaGa, with C33A, in the assay on CASKI, with Es-2 and in the assay on HeLa was “inactive” each time. Further, the Potency result with Hek293T, in the assay with JEG-3 and in the assay with OV90 was “inactive” in each case.
With `COc1cc(C(=O)OCCCN2CCCN(CCCOC(=O)c3cc(OC)c(OC)c(OC)c3)CC2)cc(OC)c1OC`, the Potency result with UISO, in the assay with C33A, with HeLa, with Hek293T and with JEG-3 was “inactive” each time.
Regarding `COc1cc2c(cc1OC)-c1cc(=Nc3c(C)cc(C)cc3C)n(C)c(=O)n1CC2`, the Potency result with CAOV3, in the assay with Hek293T and with OV90 was “inactive” throughout.
On to `CC(C)(C)c1ccc(C(=O)CCCN2CCC(OC(c3ccccc3)c3ccccc3)CC2)cc1`, for which the Potency in the assay with WaGa was 15 µM (active); with CAOV3 it was 28.2 µM (active). Further, the Potency result in the assay with C33A, with CASKI, with Es-2, in the assay on HeLa and with JEG-3 was “inactive” each time.
On to `CC[N+](C)(C)c1cccc(O)c1`, for which the Potency result with C33A, in the assay with CAOV3, in the assay on CASKI, in the assay with Es-2, with HeLa and in the assay with Hek293T was “inactive” in each case. Also, the Potency entry in the assay with JEG-3 and with OV90 was “inactive” in each case.
In the case of `CCN(CC)CCCN(c1ccccc1)C1Cc2ccccc2C1`, the Potency result with UISO, in the assay on CASKI, in the assay on Es-2 and in the assay with JEG-3 was “inactive” in each case.
On to `COc1ccc([C@@H]2Sc3ccccc3N(CCN(C)C)C(=O)[C@@H]2OC(C)=O)cc1`, for which the Potency entry with C33A, in the assay on CASKI, in the assay on Es-2, with HeLa, with Hek293T and in the assay with JEG-3 was “inactive” each time. Also, the Potency result in the assay on OV90 was “inactive”.
For the compound `CCCCCCCC/C=C\CCCCCCCC(=O)NCc1ccc(O)c(OC)c1`, in the assay on C33A, the Potency is 7.94 µM (active). The Potency result with CAOV3, in the assay with CASKI, with Es-2, in the assay with HeLa, in the assay with Hek293T and in the assay on JEG-3 was “inactive” throughout. In the assay with OV90, the Potency entry is “inactive”.
Regarding `CCNC(=O)N1CCN(CCCC(c2ccc(F)cc2)c2ccc(F)cc2)CC1`, the Potency entry in the assay on C33A, in the assay on CAOV3, in the assay on CASKI, in the assay on Es-2, with HeLa and with JEG-3 was “inactive” throughout.
In the case of `COC(=O)[C@H]1[C@H]2C[C@@H]3c4[nH]c5cc(OC)ccc5c4CCN3C[C@H]2C[C@@H](OC(=O)c2cc(OC)c(OC)c(OC)c2)[C@@H]1OC`, the Potency result with C33A, in the assay on CAOV3, with CASKI, in the assay with Es-2, with Hek293T and with JEG-3 was “inactive” in each case. The Potency result with OV90 is “inactive”.
`CNCCCN1c2ccccc2CCc2ccccc21`: the Potency result with C33A, in the assay on Es-2, with Hek293T and in the assay on JEG-3 was “inactive” each time.
Take `CCCC(C(=O)OCCN(CC)CC)(c1ccccc1)c1ccccc1`: the Potency in the assay with UISO is 26.6 µM (active); with OV90, 12.6 µM (active). Moreover, the Potency result in the assay on CASKI and in the assay with JEG-3 was “inactive” in each case.
In the case of `CC1=C(C)C(=O)C(CCCCC#CCCCC#CCO)=C(C)C1=O`, the Potency with WaGa was 21.1 µM (active). Moreover, the Potency result with CAOV3, in the assay with CASKI, in the assay on Es-2, in the assay on HeLa, in the assay on JEG-3 and with OV90 was “inactive” each time.
Turning to `O=c1[nH]c(=O)n([C@H]2C[C@H](O)[C@@H](CO)O2)cc1Br`, the Potency entry with C33A, with CASKI, in the assay with Es-2, with HeLa, in the assay with Hek293T and with JEG-3 was “inactive” each time. Also, in the assay with OV90, the Potency result was “inactive”.
